TDP1 cell noCPT = qHTS for Inhibitors of human tyrosyl-DNA phosphodiesterase 1 (TDP1): qHTS in cells in absence of CPT. Potency, µM (series often up to 46.2 µM), inactives show top-dose activity change, negative = growth inhibition, most hits filed as inhibitors. DT40 Tdp1-/- hTDP1 cells, no CPT, ATP luminescence, 48 h. 420,000 tested, 15% active; also: potency is read from the fitted curve at half-maximal effect; nearly all actives have a fitted effect of over 55% in size
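Cells were dispensed at 400 per well, compounds added by pin tool, plates incubated ≥48 hr at 37 °C, then CellTiter-Glo added for 30 min at room temperature before luminescence reading. Line: DT40 Tdp1-/- complemented with hTDP1; camptothecin omitted.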
HT1080 IDH1KD tx = qHTS for induction of synthetic lethality in tumor cells producing 2HG: qHTS for the HT-1080-IDH1KD cell line. HT-1080 IDH1 knockdown viability, ATP luminescence, 48 h. Potency, µM (doses to about 46.1 µM), for inactives: at the highest dose activity, negative = toxicity, hits mostly cytotoxic. 360,000 tested, 2% active. AID 686971, 2013;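 also: potency is read from the fitted curve at half-maximal effect; 0% = DMSO wells and -100% = cell-free medium wells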
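Using the IDH1-knockdown HT-1080 line run in the same batch and compound series as the NT line, viability after 48 h at 37 °C was determined by CellTiter-Glo luminescence and expressed as % activity.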
IL1B secr inh = qHTS for Inhibitors of Inflammasome Signaling: IL-1-beta AlphaLISA Primary Screen; THP-1 LPS/ATP IL-1B secretion, AlphaLISA, 16 h; stronger effect = lower value; activity change, % at 57.5 µM; 360,000 tested, 4.7% active; AID 743279, 2014; in the data active = activity change below about -50%; inconclusive = mostly about -30% to -49%
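Secreted IL-1B measured by AlphaLISA bead assay after 16 h compound exposure of THP-1 cells; compounds (final up to 57.5 uM) added 1 h before LPS (250 ng/mL) and ATP (1.25 mM) stimulation; lower signal means less secretion.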
HT1080-NT tox = qHTS for induction of synthetic lethality in tumor cells producing 2HG: qHTS for the HT-1080-NT fibrosarcoma cell line; Potency, µM (highest dose often 46.1 µM), inactives show at the top dose activity, negative = less viability, hits mostly cytotoxic; HT-1080-NT fibrosarcoma viability, CellTiter-Glo ATP luminescence, 48 h; 360,000 tested, 1.6% active; AID 686970, 2013;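 also: NT is the 2HG producing partner of a matched IDH1 knockdown line; potency is read from the fitted curve at half-maximal effect; 0% = DMSO-treated cells and -100% = media-only wells without cells; nearly all actives have a fitted effect of over 55% in size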
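Luminescent CellTiter-Glo readout after 48 hours of compound exposure at 37 degrees C defined viability of HT-1080-NT cells. Activity was normalized to DMSO wells and cell-free media wells; concentration-response curves were fitted and assigned curve classes.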
ELG1 DNA repair = qHTS screen for small molecules that inhibit ELG1-dependent DNA repair in human embryonic kidney (HEK293T) cells expressing luciferase-tagged ELG1 | HEK293T ELG1-luciferase reporter, luminescence, 16 h; DNA damage induced by 5-fluorouridine | Potency, µM (titrated, usually from 46.1 µM), for the others: at the top dose activity change, negative = inhibition, most hits filed as inhibitors | 330,000 tested, 2.3% active | AID 504467, 2011; also: potency is read from the fitted curve at half-maximal effect; nearly all actives have a fitted effect of over 55% in size
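5-Fluorouridine DNA damage + compound/DMSO, 2,000 cells/well, 16 h, 37 °C/5% CO2. ONE-Glo, 30 min RT, luminescence. Readout = decrease in reporter signal.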
TDP1 cell CPT = qHTS for Inhibitors of human tyrosyl-DNA phosphodiesterase 1 (TDP1): qHTS in cells in presence of CPT; chicken DT40 Tdp1-/-;hTDP1 cells + 20 nM CPT, ATP luminescence, 48 h; Potency, µM (top dose mostly 46.2 µM), for the others: at the top dose activity change, negative = growth inhibition, usual class: inhibitors; 420,000 tested, 12% active; also: potency is read from the fitted curve at half-maximal effect; nearly all actives have a fitted effect of over 55% in size
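Chicken DT40 Tdp1-/- cells complemented with human TDP1, 400 cells/well, exposed to compounds plus 20 nM camptothecin for at least 48 h at 37 C; viability read as ATP content by CellTiter-Glo luminescence.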
Starred values were filed as active, the others as inactive; ? = inconclusive; . = no result shown; [ ] = dose if it differs, or a comment. Only some compounds are listed: those with a hit (about 19% of all), similar ones and a draw of the others. Unless noted, calls follow the shape of the dose curve; as a rule, active = well fitted curve in the direction sought with a large enough effect; inconclusive = small, poorly fitted or top-dose-only effect, or another doubt; inactive = no such curve, though single readings can be large; an effect the other way counts as inactive or inconclusive. Unless noted, % is scaled to controls: 0 for no effect and ±100 for the full control effect.

SMILES	TDP1 cell noCPT	HT1080 IDH1KD tx	IL1B secr inh	HT1080-NT tox	ELG1 DNA repair	TDP1 cell CPT
CCn1c(O)c(C=Nc2ccccc2)n(-c2ccccc2)c1=S	5.8µM*	?	-5	-15%	12%	6.5µM*
Cc1cc(C)c(S(=O)(=O)NCCc2cc3c(C)ccc(C)c3[nH]c2=O)c(C)c1	3.7µM*	.	.	.	.	7.3µM*
O=C(c1ccc(Cl)c(S(=O)(=O)NCc2cccnc2)c1)N1CCCC1	2.9µM*	-2%	-6	-6%	6%	?
Cc1onc(-c2ccccc2)c1C(=O)c1c[nH]c(C(=O)NCCCN2CCOCC2)c1	-29%	-3%	-13	-1%	-1%	12%
COCCN1C[C@@H](CO)O[C@@H](n2cnc3c(N4CCN(CCO)CC4)ncnc32)C1	-15%	3%	10	?	.	-14%
O=C(NCc1cccnc1)c1csc([C@@H]2O[C@H](CO)[C@H](O)[C@H](O)[C@H]2O)n1	-8%	18%	5	1%	.	5%
COc1ccc(N=c2ssnc2Cl)cc1	9.2µM*	-1%	-3	-8%	9%	7.3µM*
Cc1oc(-c2ccc(C(=O)Nc3ccc(F)cc3F)cc2)nc1COc1ccccc1	-28%	.	.	.	.	-28%
CCCSCCCNC(=O)C1CCN(C(=O)c2cnn(-c3ccccc3)c2-n2cccc2)CC1	?	.	.	.	.	18µM*
O=P(c1ccccc1)(c1ccccc1)C(O)c1cccs1 (stereo not given)	?	-3%	37	-12%	.	-13%
CC1(Cc2ccc(S(C)(=O)=O)cc2)C(=O)Nc2ccc(Cl)cc21 (stereo not given)	-24%	16%	-16	1%	.	6%
COc1cccc(C(=O)N/N=C(\CC(C)C)c2ccccc2)c1	?	-3%	-3	-2%	-12%	?
COc1ccc(-n2ccnc(NCCc3ccc(S(N)(=O)=O)cc3)c2=O)cc1	-27%	.	.	.	.	3%
CN(C)c1ccc(/C=C/c2ccnc3ccccc23)cc1C=O	10µM*	.	.	.	.	16µM*
COc1ccc(NS(=O)(=O)c2cc3[nH]c(=O)c(=O)[nH]c3cc2C)cc1OC	-8%	.	.	.	.	2%
S=C(NC1CC1)N1CCN(c2ccc(Cl)cc2)CC1	?	0%	-12	4%	3%	15µM*
O=C(Nc1ncc(Cc2cccc(C(F)(F)F)c2)s1)c1ccc(-c2cccc([N+](=O)[O-])c2)o1	?	?	-13	?	12µM*	15µM*
Fc1ccc(-n2ncc3c(N4CCCCCC4)ncnc32)cc1	?	.	.	.	.	12µM*
COc1ccc(CN2CCC2(C)C(=O)NCCc2c[nH]c3ccccc23)c2ccccc12 (stereo not given)	?	-23%	15	-2%	.	?
Cc1ccc(Nc2c(-c3ccc(N4CCOCC4)cc3)nc3ccc(Cl)cn23)cc1	-21%	.	.	.	.	-20%
COc1ccc(Nc2nc(Nc3ccc(OC)cc3OC)nc(N3CCN(C)CC3)n2)c(OC)c1	16µM*	-12%	.	-23%	?	?
CCN1CCN(CC(=O)c2c(C)n(C)c3ccc(OC)cc23)CC1	8%	7%	5	-3%	-8%	-2%
CC(c1nc2ccccc2[nH]1)N(C(=O)C1=NNC(=O)CC1)c1ccccc1 (stereo not given)	-28%	4%	3	6%	.	-2%
COc1cccc(CNCCO)c1OCc1ccccc1Cl	-3%	-12%	13	-3%	-2%	5%
O=C(CCN1C(=O)[C@@H]2Cc3ccccc3CN2C1=O)NCc1ccccc1Cl	5%	5%	15	18%	0%	-7%
SMILES	TDP1 cell noCPT	HT1080 IDH1KD tx	IL1B secr inh	HT1080-NT tox	ELG1 DNA repair	TDP1 cell CPT
CCCNC(=O)C1(C)CCCN(Cc2cccc(Oc3ccccc3)c2)C1 (stereo not given)	?	-28%	-2	-17%	.	?
CCCN(CCC)CCCNC(=O)c1cc2c(-c3ccc(Cl)cc3)nn(C)c2s1	8.2µM*	.	.	.	.	13µM*
CC(=O)C[C@@H]1OC[C@H](C(C)C)N1S(=O)(=O)c1ccc(C)cc1	?	3%	19	0%	.	?
O=C(O)Cc1cn(-c2ccccc2)nc1-c1ccccc1	-20%	15%	-6	15%	3%	3%
COC1=C(Br)C(=O)c2nc(C)ccc2C1=O	0.58µM*	-22%	-28	-5%	.	0.65µM*
O=C(CCCOC(=O)c1cccnc1Cl)c1ccc(Br)cc1	?	2%	-2	8%	?	?
O=C(Nc1nnc(S(=O)(=O)N2CCCc3ccccc32)s1)c1cccc(Cl)c1	18µM*	.	.	.	.	?
CCc1ccc2c(c1)c(N=NC1=NC(=O)CS1)c(O)n2C	16µM*	6%	-13	2%	-15%	-28%
CC1CC1C(=O)N1CCN(S(=O)(=O)c2cc(C(F)(F)F)cc(C(F)(F)F)c2)CC1 (stereo not given)	?	-13%	46	-1%[9.24 µM]	?	16µM*
COc1ccc(NC(=O)N2CCCC3(CCN(C(=O)c4ccncc4)CC3)C2)cc1	-3%	.	.	.	.	-5%
CCOC(=O)c1csc(NC(=O)c2ccc(S(=O)(=O)N(C)C)cc2)n1	-28%	7%	8	0%	7.3µM*	-27%
COc1ccc(N2Cc3cccc(C(=O)Nc4ccc(C)cc4)c3C2=O)cc1	-19%	.	.	.	.	?
CCOC(=O)c1cnc(-n2nc(C)cc2C)nc1N(C)C	?	11%	-10	13%	?	?
O=[N+]([O-])c1ccc(-c2nc(Nc3cccc(O)c3)c3ccccc3n2)cc1	4.1µM*	?	-70*	?	?	16µM*
